# PubChem BioAssay AID720541 (National Center for Advancing Translational Sciences (NCATS), 2013)
# Screen size: about 1,300 compounds; about 420 (32%) were called active. Roughly 32% stayed inconclusive and do not appear here. Calls follow the shape of the dose curve; as a rule, active = well fitted inhibition curve with a large enough effect; inconclusive = small, poorly fitted or top-dose-only effect; inactive = no such curve, though single readings can be large or run the other way. The list shows a part of the results.
# Target: C-terminal-binding protein 1 (Homo sapiens) (UniProt Q13363)
# Assay: qHTS for Inhibitors of the Phosphatase Activity of Eya2: Carboxyl-terminal binding protein (CtBP) Counterscreen for Cherry-picked Compounds; also: nearly all actives have a fitted effect of over 65% in size
# Conditions: purified protein-protein binding, AlphaScreen, 3 h; series mostly up to 46.1 µM; activity change, negative = inhibition: at the top concentration
# Outline: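 AlphaScreen using 25 nM GST-E1A with 25 nM CtBP-6xHIS; compounds at 2.5 nM–46 uM final, 2 h at room temperature, then donor/acceptor beads (20 ug/mL) for 1 h in the dark. Signal normalized to E1A peptide inhibitor (maximum inhibition) and DMSO.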
# % is scaled to controls: 0 for no effect and ±100 for the full control effect; potency is read from the fitted curve at half-maximal effect.
SMILES,Potency,"activity change, negative = inhibition"
Cc1ccc(NC(=S)N2CCc3[nH]c4ccccc4c3C2)cc1,,1.7% (inactive)
Cc1cc(C)c2nc(SCC(=O)N(C)C3CCS(=O)(=O)C3)cc(C)c2c1 (configuration not stated),,53.7% (inactive)
O=c1cc2oc3cc(O)c(O)cc3c(-c3ccccc3[N+](=O)[O-])c-2cc1O,9.53 µM (active),
Cc1ccc(S(=O)(=O)Nc2c(C)n(C)n(-c3ccccc3)c2=O)cc1C(=O)OC(C)C(=O)N(C)c1ccccc1 (configuration not stated),,-10.9% (inactive)
O=[N+]([O-])c1ccc([N+](=O)[O-])c(Nc2ccc(N3CCOCC3)cc2)c1,,-26.3% (inactive)
Cc1cc2nc(/N=C(\N)NC(=O)N3c4ccccc4Sc4ccccc43)nc(C)c2cc1C,,-24.2% (inactive)
Oc1c(Cl)cc(CN2CCOCC2)c2cccnc12,0.601 µM (active),
c1ccc2cc(CSCc3nc4ccccc4[nH]3)ccc2c1,,-16.5% (inactive)
COC(=O)c1ccccc1NC1=C/C(=N\S(=O)(=O)c2cccs2)c2ccccc2C1=O,1.69 µM (active),
O=C(CSc1ccc(-c2ccccn2)nn1)N1CCCCC1,7.57 µM (active),
Cc1ccc(-c2csc(N3CCN(CCCn4c(C(F)(F)F)nc5ccccc54)CC3)n2)cc1,,-13.7% (inactive)
Fc1cccc(Cc2c(-c3ccco3)nc3ccc(Br)cn23)c1,,-28% (inactive)
Cc1cn2c(nc(=O)c3cccnc32)s1,12 µM (active),
COc1ccc(-c2ccc(SCc3cccnc3)nn2)cc1OC,13.5 µM (active),
Nc1c(N=Nc2ccc([N+](=O)[O-])cc2)c(S(=O)(=O)O)cc2cc(S(=O)(=O)O)c(/C=C/c3ccccc3)c(O)c12,7.57 µM (active),
Cc1cc(C)c(C#N)c(Sc2nnnn2-c2ccccc2)n1,,4.75% (inactive)
CC(C)OCCCNC(=O)c1ccccc1NC(=O)C1=CSCCO1,,-4.28% (inactive)
CSCCC(=O)Nc1nc(-c2ccccn2)cs1,12 µM (active),
C[C@H](CCC(=O)NCC(=O)O)[C@H]1CC[C@H]2[C@@H]3[C@H](O)C[C@@H]4C[C@H](O)CC[C@]4(C)[C@H]3C[C@H](O)[C@]12C,,2.71% (inactive)
COc1cccc(/C=N/N2C(=O)CSC2=S)c1O,1.2 µM (active),
Cc1c(CCC(=O)NCCCCCC(=O)O)c(=O)oc2cc3occ(-c4ccccc4)c3cc12,8.49 µM (active),
CCC(=O)NC(c1cccs1)c1cc(Cl)c2cccnc2c1O (configuration not stated),1.69 µM (active),
Cc1ccc(NC(=O)COc2ccc(S(=O)(=O)N3CCOCC3)cc2)cc1,,1.7% (inactive)
CCCOc1ccc(C2C3=C(Nc4nc(N)[nH]c(=O)c42)c2ccccc2C3=O)cc1 (configuration not stated),3.79 µM (active),

SMILES,Potency,"activity change, negative = inhibition"
Cc1c(CC(=O)NCCCC(=O)O)c(=O)oc2cc3occ(-c4ccccc4)c3cc12,13.5 µM (active),
COc1cc(C(=S)N2CCOCC2)ccc1OC(=O)c1ccc([N+](=O)[O-])cc1[N+](=O)[O-],10.7 µM (active),
COc1ccc(CNC(=O)C2CCN(S(=O)(=O)c3ccc4nc5c(c(C(=O)O)c4c3)CCCC5)CC2)cc1,12 µM (active),
Clc1ccc(-n2nnnc2-c2cnc3ccccc3c2-c2ccccc2)cc1,,-9.82% (inactive)
CCn1cc(C(=O)N[C@@H](C)C(=O)NCCCn2ccnc2)c(=O)c2cc3c(cc21)OCO3,,-1.17% (inactive)
Cn1c(=O)c2cc(S(=O)(=O)Nc3cccc(F)c3)ccc2n(C)c1=O,,-14.5% (inactive)
COC(=O)c1c(-c2ccc3ccccc3c2)csc1NC(=O)Cc1ccc(OC)c(OC)c1,,-22.9% (inactive)
O=C(O)c1c2c(nc3ccc(S(=O)(=O)N4CCC(C(=O)NC5CCCC5)CC4)cc13)CCCCC2,,-4.44% (inactive)
COc1ccc(CCNC(=O)C(=O)NCc2cccs2)cc1OC,,1.17% (inactive)
Cc1c(CC(=O)NCC(=O)O)c(=O)oc2cc3occ(-c4ccccc4)c3cc12,13.5 µM (active),
Nc1ccc2c(c1Cl)C(=O)c1ccc(N)c(Cl)c1C2=O,6.01 µM (active),
CCN(CC)C(=O)c1ccc(-c2nnc(Nc3ccc(C(=O)NC)cc3)c3ccccc23)cc1,16.9 µM (active),
O=c1[nH]c(/C=C\c2ccc(O)cc2)nc(O)c1[N+](=O)[O-],,-9.35% (inactive)
Cc1nn(-c2ccccc2)c2c1C(c1cccnc1)N1C=C(S(=O)(=O)N3CCCCC3)C=CC1=N2 (configuration not stated),,-21.1% (inactive)
Brc1ccc(CSc2ccc3nnc(-c4ccccn4)n3n2)cc1,13.5 µM (active),
COC(=O)C(Sc1ccc(Cl)cc1)C1SC(=S)N(Cc2ccccc2)C1=O (configuration not stated),,-28.7% (inactive)
CC1CCN(C2=C(NS(=O)(=O)c3ccc(Br)cc3)C(=O)c3ccccc3C2=O)CC1,5.36 µM (active),
O=S(=O)(Nc1cccc(-c2cn3cccnc3n2)c1)c1ccc(F)cc1,15.1 µM (active),
COc1ccccc1NC(=O)NCCN1CCN(C(=O)Nc2ccccc2OC)CC1,,4.79% (inactive)
Cc1cc(C(=O)O)ccc1-n1c(C)cc(C=C2C(=O)c3ccccc3C2=O)c1C,,-10.9% (inactive)
CCc1nnc2c(N(C)C)nc3ccccc3n12,12 µM (active),
Cc1nc(NC(=O)c2ccccc2)sc1-c1cc(C(=O)O)nn1Cc1ccccc1,,-9.01% (inactive)
O=C(CSc1ncn[nH]1)N1N=C(c2ccc(Cl)cc2)CC1c1ccco1 (configuration not stated),,-15.7% (inactive)
